A selection: hits, their analogues and other compounds. The true share with any hit is near 10%.
GPT2 inhibitor – inhibitors of human GPT2 alanine aminotransferase; Recombinant GPT2, coupled pyruvate oxidase/HRP Amplex Red fluorescence; AID 1671188; Potency, µM (highest dose often 57.7 µM), inactives show at the highest dose activity change, negative = inhibition, hits mostly inhibitors; Q8TD30; hit rate 0.25% among 100,000; further: nearly all actives have a fitted effect of over 60% in size
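Recombinant GPT2 (10ng/uL) with 250uM a-KG and 2mM L-alanine, 30 min at room temperature, in HEPES pH 7.5 buffer. Pyruvate detected by pyruvate oxidase/HRP/Amplex Red fluorescence after 30 min in the dark; AOA (50uM) as positive control.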
hNpr1 antagonist – antagonists of human natriuretic peptide receptor Npr1; P16066; HEK293 hNpr1 GloSensor cGMP, ANP-stimulated luminescence; Potency, µM (top dose mostly 46.3 µM), for inactives: top-dose activity change, negative = inhibition, usual class: inhibitors; hit rate 1.6% among 76,000; AID 1347048; calls by dose curve; further: nearly all actives have a fitted effect of over 60% in size
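Compound pre-incubated 30 min at room temperature on GloSensor-loaded HEK293 cells stably carrying hNpr1 and the pGS-40F cGMP biosensor. Stimulation uses hNppA at 0.1 nM final; luminescence is taken at baseline and 20 min post-agonist.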
3T3 cytotox – kills NIH 3T3 cells | NIH 3T3 viability, CellTiter-Glo ATP luminescence, 48-72 h | Potency, µM (top dose mostly 96.7 µM), without a hit: at the top dose activity change, negative = cytotoxicity, actives largely listed as inhibitors | hit rate 4.3% among 94,000 | AID 1345082; further: nearly all actives have a fitted effect of over 55% in size
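NIH 3T3 cells at 400 cells/well received 23 nL of compound by pintool and were incubated 48 or 72 h at 37 °C. Viability was read as ATP-coupled CellTiter-Glo luminescence.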
HEK cytotox – cytotoxic compounds in HEK 293 cells; Potency, µM (top dose mostly 115 µM), without a hit: at the top dose activity change, negative = cytotoxicity, most hits filed as inhibitors; hit rate 6.6% among 94,000; AID 1345083; HEK 293 viability, ATP luminescence (CellTiter-Glo), 48-72 h; further: nearly all actives have a fitted effect of over 60% in size
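Read-out: CellTiter-Glo ATP luminescence. Cells: HEK 293, 250 cells/well. Exposure: 48 or 72 hr, 37 degree Celsius.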
FLuc inh – Photinus pyralis luciferase inhibition. hit rate 2.5% among 76,000. purified P. pyralis luciferase, luminescence, biochemical. Potency, µM (top dose mostly 115 µM), most hits filed as inhibitors. P08659. AID 1347043; further: nearly all actives have a fitted effect of over 65% in size
Target sequence (P08659 whole entry, looked up): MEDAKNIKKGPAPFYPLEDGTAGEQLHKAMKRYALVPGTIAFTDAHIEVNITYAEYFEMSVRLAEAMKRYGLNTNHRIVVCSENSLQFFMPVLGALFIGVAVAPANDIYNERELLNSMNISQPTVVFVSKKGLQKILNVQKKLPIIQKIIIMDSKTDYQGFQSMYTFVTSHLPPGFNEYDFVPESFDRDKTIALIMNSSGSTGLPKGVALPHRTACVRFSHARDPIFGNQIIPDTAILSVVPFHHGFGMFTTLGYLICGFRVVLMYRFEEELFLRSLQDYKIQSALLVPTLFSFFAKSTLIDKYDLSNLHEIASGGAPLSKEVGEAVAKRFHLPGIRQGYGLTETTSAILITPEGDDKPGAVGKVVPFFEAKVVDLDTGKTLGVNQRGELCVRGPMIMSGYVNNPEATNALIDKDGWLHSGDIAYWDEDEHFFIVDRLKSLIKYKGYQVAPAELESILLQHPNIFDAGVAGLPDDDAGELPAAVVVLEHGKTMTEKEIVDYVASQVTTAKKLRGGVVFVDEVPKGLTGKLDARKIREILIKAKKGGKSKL
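FLuc 10nM, D-luciferin 10uM, ATP 10uM, Mg acetate 10mM, Tris acetate pH 7.5, Tween/BSA; cpd qHTS; enzyme added last; CCD luminescence.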
Numbers without * were called inactive; i = inactive; ? = inconclusive; . = not tested or not shown; [ ] = dose if it differs, or a comment. Unless noted, the call rests on the fitted dose curve; in most records, active means well fitted curve in the direction sought with a large enough effect; inconclusive means small, poorly fitted or top-dose-only effect, or another doubt; inactive means no such curve, though single readings can be large; an effect the other way counts as inactive or inconclusive. On the % scale 0 is the no-effect control and ±100 the full control effect; potency means the concentration at half of the fitted maximal effect.

SMILES	GPT2 inhibitor	hNpr1 antagonist	3T3 cytotox	HEK cytotox	FLuc inh
Cc1cc(C)cc(-c2ccc(CN3CCCC(NC(=O)c4cccc(Cl)c4)C3)cc2)c1 (configuration not stated)	i	.	?	40µM*	.
COc1ccc(-c2nc(C(C)C)nc3c2CN([S+](=O)([O-])c2cccc(OC)c2)CC3)cc1	i	8%	?	?	i
COc1cccc(C(=O)NCCNC(=O)c2cccc(-c3ccc(SC)cc3)c2)c1	i	.	-11%	?	.
O=C(NC1CCCCC1)O[C@@H]1CO[C@H]2[C@@H]1OC[C@@H]2n1nnnc1Sc1ccccc1	5%[88.5 µM]	-11%[70.6 µM]	?	100µM*	i
CSc1ccc(-c2cccc(C(=O)NCCNC(=O)c3ccc(C)cc3)c2)cc1	-8%	.	?	?	.
O=C(NCc1ccc(F)cc1)c1ccc2nnc(-c3cc(C(F)(F)F)cc(C(F)(F)F)c3)n2c1	i	.	35µM*	?	.
Clc1cccc(Nc2cnc3ccc(N4CCOCC4)nn23)c1	-25%[88.5 µM]	?	?	?	i
COc1ccc(F)cc1-c1cccc(C(=O)O)c1	?	.	-10%[138 µM]	-4%[172 µM]	.
O=C(Nc1ccc(Cl)cc1)N1CCC2(CC1)CCN(Cc1cccs1)c1ccccc1O2	i	-2%	?	?	i
C1=CC[C@H]2CN(c3nccc(-c4ccccn4)n3)C[C@H]2C1	1%	-13%	?	45µM*	i
COCC1CN(C)CC12CCN(C(=O)Cc1ccc(OC)c(Cl)c1)CC2 (configuration not stated)	-15%	0%	-22%	89µM*	i
O=C(NC1CCCCC1)N[C@H]1CO[C@H]2[C@@H]1OC[C@@H]2n1nnnc1-c1ccc2c(c1)OCO2	i	2%	-20%	-22%	i
Cc1ccc2oc([C@H]3CCN(C(=O)C4CC4)C3)nc2c1	-5%[88.5 µM]	5%[70.6 µM]	-19%[174 µM]	?	35µM*
Cn1ccc(NC(=O)C2(C)CCCc3cnc(Nc4ccccc4)nc32)n1 (configuration not stated)	-21%[88.5 µM]	8%[70.6 µM]	?	?	i
COc1ccc(CN2C(=O)COC[C@H]2C(=O)Nc2ccc(OC)c(OC)c2)cc1OC	i	-2%	-1%	-1%	i
CCNC(=O)N[C@@H]1C=C[C@@H](c2c(C)nn(-c3ccccc3[N+](=O)[O-])c2C)C1	i	-27%[70.6 µM]	-26%[174 µM]	?	?
Fc1ccc(C2Cn3cnc(-c4nc(-c5ccc6c(c5)OCO6)no4)c3CO2)cc1 (configuration not stated)	-16%	-10%	25µM*	?	?
NCc1cccc(-c2cc(F)cc(F)c2)c1	i	.	89µM*	?	.
CC(C)NC(=O)C[C@@H]1c2nc(NC(=O)c3ccc(C(C)(C)C)cc3)sc2C[C@@H]2[C@](C)(CO)[C@H](O)CC[C@]21C	-10%	5%	50µM*	40µM*	?
O=[S+]([O-])(NC1CCCN(c2ccc3nnc(C4CC4)n3n2)C1)c1cccc(C(F)(F)F)c1 (configuration not stated)	.	.	5.6µM*	?	.
O=C(NCCc1ccc(Cl)cc1)c1ccc2nnc(C3CC3)n2c1	4%	.	?	?	.
CC(C)(O)c1ccc2c(c1)C(O)C[C@H]1[C@](C)(C(=O)O)CCC[C@]21C (some centres not stated)	4%[27.3 µM]	.	.	.	.
CCN(C(=O)CN1C(=O)C(c2ccccc2)=NC12CCCCC2)c1cccc(C)c1	i	-6%	?	40µM*	i
CN(C)CC(=O)N1Cc2ccccc2CC2(CCN(Cc3ccccc3)C2)C1 (configuration not stated)	3%	.	-3%	-15%	.
CC1=NS(=O)(=O)N(C)C=C1C(=O)OCc1nc(-c2cnccn2)no1	4%	2%	1%	2%	i
SMILES	GPT2 inhibitor	hNpr1 antagonist	3T3 cytotox	HEK cytotox	FLuc inh
COc1ccc(-c2c(C(=O)N3CCOCC3)nc3sccn23)cc1	?	.	-13%[138 µM]	-5%[172 µM]	.
Cc1nn(-c2ccccc2)c2c1C(C(C)C)N(C1CCN(C(=O)Nc3ccccc3)C1)C2=O (configuration not stated)	.	.	?	-12%	.
COc1ccc(NC(=O)N2Cc3[nH]cnc3C[C@H]2c2nc(-c3ccccc3)no2)cc1	0%[88.5 µM]	-21%[70.6 µM]	32µM*	?	40µM*
CCC1=C(C(=O)OC)C(c2cccc(C)c2)N2C(CC(=O)Nc3ccc(OC)cc3)=CSC2=N1 (configuration not stated)	i	-13%	?	40µM*	i
Cn1cc(CN2CCN(c3ccc(C#N)cn3)CC2)c(-c2ccccc2)n1	3%	2%	?	79µM*	i
O=C(CN1C(=O)NC(c2ccc(Cl)cc2)C2=C1COC2=O)Nc1ccc2c(c1)OCO2 (configuration not stated)	i	-10%	?	?	i
COc1cccc(-c2cc3c(=O)n(CCNC(=O)c4ccc(F)cc4)ccn3n2)c1	i	-3%	0%	-4%	i
O=c1c2c3c(nn2ccn1Cc1ccc(Cl)cc1)CCCC3	i	-15%	?	?	i
CSc1ccc(CNC(=O)c2cc3c(=O)[nH]c(C)cn3n2)cc1	i	9%	-25%	-9%	13µM*
O=C(O)c1cccc(-c2cncc(C(=O)O)c2)c1	-12%[88.5 µM]	.	3%[138 µM]	-1%[172 µM]	.
O[C@H]1[C@H](NCc2ccccc2)[C@H]2CO[C@H](O2)[C@@H]1Sc1ccccc1	-20%[88.5 µM]	2%[70.6 µM]	-12%[138 µM]	?	i
COCc1ccc2c(c1)c(OC(C)(C)C(=O)Nc1cc(C)nn1C)nn2Cc1cccnc1	i	1%	40µM*	i	i
O=C(C1CCCN([S+](=O)([O-])c2cccs2)C1)N1CCCC(c2nc3ncccc3[nH]2)C1 (configuration not stated)	2%	.	?	89µM*	.
COCCN1CCN(C[C@@H]2C=C(C)[C@H](Cc3nnc(C)o3)C[C@H]2C(C)C)CC1	-1%[88.5 µM]	-3%[70.6 µM]	?	89µM*	i
Cc1ccc(-c2cccc(CN3CCCC(NC(=O)c4ccccc4C)C3)c2)cc1Cl (configuration not stated)	i	.	?	?	.
O=C1CC2(CCN(C(=O)C3CCCN(C(=O)Cc4ccccn4)C3)CC2)Oc2ccccc2N1 (configuration not stated)	i	.	-14%	1%	.
COc1ccc(Cl)cc1-c1ccc2c(c1)C(=O)N1CC[C@H](N)C[C@H]1C(=O)N2	0%[88.5 µM]	-16%[70.6 µM]	32µM*	25µM*	i
CC1(CCCCc2ccccc2)COc2ccc(C(=O)N3CCOCC3)cc2N1 (configuration not stated)	?	?	?	?	i
O=C(CCc1ccccc1)N1CCCC(n2cc(-c3nc(-c4ccccc4)no3)nn2)C1 (configuration not stated)	-2%	?	?	45µM*	?
COc1ccc(-c2nnc([C@H]3CCN(C(=O)c4ccc(F)cc4)C3)o2)cc1	2%[88.5 µM]	1%[70.6 µM]	-21%[138 µM]	-12%[172 µM]	i
C=CCOc1c(OC)ccc2c1CN(CC1CC1)C(=O)CCN2CC(O)COc1ccc(OC)cc1 (configuration not stated)	.	.	?	40µM*	.

Assay outcomes deposited in PubChem BioAssay by National Center for Advancing Translational Sciences (NCATS).
